Drawing on the supplement of paper PMC6378613, this text covers kinase activity remaining for 49 targets.

Compound in the experiment: Cc1ccc(-c2ccc3c(ccc4sc5c(c43)NC[C@@H](C)NC5=O)n2)cn1
The experiment can be described thus: kinase activity remaining relative to vehicle control; higher = less inhibition. On the procedure:
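In vitro radiometric kinase profiling of the MK2 inhibitor PF-3644022 at 0.1, 1 and 10 µM against a panel of kinases (MRC International Centre for Kinase Profiling, Dundee). Read-out is % kinase activity remaining relative to the vehicle control, mean of n=2.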

UniProt Q5TCY1, sequence (Q5TCY1 whole entry, looked up): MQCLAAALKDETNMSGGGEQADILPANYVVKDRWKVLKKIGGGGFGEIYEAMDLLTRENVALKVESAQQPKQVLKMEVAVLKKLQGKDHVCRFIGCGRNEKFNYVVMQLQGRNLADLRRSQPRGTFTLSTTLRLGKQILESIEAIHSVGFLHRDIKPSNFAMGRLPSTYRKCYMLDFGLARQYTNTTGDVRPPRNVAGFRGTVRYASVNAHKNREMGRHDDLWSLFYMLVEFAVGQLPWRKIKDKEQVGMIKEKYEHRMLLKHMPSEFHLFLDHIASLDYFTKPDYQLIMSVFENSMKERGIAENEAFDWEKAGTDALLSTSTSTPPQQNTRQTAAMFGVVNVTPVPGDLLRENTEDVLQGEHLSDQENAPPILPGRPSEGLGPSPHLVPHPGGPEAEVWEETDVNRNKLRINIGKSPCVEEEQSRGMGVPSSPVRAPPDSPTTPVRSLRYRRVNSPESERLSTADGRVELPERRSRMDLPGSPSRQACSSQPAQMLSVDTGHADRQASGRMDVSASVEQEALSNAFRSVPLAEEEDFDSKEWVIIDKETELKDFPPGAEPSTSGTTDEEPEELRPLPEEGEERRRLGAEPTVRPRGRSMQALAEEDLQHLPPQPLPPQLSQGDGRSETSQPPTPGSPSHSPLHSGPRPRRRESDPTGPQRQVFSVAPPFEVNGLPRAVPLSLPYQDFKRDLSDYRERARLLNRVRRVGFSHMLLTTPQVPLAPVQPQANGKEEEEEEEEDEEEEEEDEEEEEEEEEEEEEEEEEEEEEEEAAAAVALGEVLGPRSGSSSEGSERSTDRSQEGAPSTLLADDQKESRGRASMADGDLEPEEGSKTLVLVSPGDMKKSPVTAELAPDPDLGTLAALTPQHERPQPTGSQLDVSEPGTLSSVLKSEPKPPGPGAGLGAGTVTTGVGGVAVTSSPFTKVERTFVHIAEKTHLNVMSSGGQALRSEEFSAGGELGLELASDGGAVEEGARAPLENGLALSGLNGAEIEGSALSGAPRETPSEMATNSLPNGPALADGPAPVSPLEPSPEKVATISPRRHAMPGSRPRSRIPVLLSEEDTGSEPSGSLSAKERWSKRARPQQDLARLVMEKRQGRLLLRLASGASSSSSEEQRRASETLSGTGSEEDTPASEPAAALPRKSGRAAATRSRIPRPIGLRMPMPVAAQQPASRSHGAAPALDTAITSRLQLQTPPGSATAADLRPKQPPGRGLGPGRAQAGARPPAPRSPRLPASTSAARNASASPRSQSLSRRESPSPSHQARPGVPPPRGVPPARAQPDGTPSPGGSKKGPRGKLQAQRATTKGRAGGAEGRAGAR
UniProt P33981, sequence (P33981 whole entry, looked up): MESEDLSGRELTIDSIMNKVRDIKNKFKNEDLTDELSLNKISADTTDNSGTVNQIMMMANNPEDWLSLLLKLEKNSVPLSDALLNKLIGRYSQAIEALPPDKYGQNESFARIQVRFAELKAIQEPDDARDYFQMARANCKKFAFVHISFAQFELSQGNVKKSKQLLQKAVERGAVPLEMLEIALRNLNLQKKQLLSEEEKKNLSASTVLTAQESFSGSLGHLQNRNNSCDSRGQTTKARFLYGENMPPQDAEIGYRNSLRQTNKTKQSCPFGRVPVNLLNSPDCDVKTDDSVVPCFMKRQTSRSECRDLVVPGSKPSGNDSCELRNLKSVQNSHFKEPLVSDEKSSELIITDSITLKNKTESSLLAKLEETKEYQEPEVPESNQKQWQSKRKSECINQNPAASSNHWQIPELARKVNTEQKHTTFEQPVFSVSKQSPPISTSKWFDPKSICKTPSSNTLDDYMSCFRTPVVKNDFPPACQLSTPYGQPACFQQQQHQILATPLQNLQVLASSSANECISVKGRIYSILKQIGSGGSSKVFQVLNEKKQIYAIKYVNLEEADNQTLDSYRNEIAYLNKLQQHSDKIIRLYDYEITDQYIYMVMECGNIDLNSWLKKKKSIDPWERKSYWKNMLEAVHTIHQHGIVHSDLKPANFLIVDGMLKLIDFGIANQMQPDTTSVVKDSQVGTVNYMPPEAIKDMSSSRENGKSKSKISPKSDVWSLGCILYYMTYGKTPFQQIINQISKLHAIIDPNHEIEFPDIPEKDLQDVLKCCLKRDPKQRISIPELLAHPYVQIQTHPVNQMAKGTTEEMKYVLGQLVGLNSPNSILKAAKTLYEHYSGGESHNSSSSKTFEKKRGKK
UniProt Q9H0K1, sequence (Q9H0K1 whole entry, looked up): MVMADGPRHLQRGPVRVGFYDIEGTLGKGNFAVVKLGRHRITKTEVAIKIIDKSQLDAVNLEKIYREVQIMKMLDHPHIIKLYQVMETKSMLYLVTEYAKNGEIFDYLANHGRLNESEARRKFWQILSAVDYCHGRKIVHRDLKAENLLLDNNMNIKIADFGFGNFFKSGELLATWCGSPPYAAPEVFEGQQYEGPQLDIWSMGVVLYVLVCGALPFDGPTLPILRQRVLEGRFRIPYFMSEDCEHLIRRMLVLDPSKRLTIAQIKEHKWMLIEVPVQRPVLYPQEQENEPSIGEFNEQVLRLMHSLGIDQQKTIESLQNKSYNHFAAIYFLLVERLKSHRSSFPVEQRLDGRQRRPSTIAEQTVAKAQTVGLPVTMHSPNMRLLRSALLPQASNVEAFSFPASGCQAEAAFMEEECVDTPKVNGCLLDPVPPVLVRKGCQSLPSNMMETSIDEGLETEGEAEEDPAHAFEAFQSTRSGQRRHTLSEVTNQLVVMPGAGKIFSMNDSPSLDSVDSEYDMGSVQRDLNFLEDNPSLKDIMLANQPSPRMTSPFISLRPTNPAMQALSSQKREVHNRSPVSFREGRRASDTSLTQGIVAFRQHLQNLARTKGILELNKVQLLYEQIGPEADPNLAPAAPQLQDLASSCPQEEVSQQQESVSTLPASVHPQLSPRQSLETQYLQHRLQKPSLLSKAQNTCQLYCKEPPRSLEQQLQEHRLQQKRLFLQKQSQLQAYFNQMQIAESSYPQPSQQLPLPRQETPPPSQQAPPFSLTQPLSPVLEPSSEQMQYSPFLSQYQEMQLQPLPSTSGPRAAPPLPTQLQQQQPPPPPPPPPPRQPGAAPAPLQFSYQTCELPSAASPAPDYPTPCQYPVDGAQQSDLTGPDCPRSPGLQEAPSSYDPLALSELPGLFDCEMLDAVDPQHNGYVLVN
UniProt Q9P0L2, sequence (Q9P0L2 whole entry, looked up): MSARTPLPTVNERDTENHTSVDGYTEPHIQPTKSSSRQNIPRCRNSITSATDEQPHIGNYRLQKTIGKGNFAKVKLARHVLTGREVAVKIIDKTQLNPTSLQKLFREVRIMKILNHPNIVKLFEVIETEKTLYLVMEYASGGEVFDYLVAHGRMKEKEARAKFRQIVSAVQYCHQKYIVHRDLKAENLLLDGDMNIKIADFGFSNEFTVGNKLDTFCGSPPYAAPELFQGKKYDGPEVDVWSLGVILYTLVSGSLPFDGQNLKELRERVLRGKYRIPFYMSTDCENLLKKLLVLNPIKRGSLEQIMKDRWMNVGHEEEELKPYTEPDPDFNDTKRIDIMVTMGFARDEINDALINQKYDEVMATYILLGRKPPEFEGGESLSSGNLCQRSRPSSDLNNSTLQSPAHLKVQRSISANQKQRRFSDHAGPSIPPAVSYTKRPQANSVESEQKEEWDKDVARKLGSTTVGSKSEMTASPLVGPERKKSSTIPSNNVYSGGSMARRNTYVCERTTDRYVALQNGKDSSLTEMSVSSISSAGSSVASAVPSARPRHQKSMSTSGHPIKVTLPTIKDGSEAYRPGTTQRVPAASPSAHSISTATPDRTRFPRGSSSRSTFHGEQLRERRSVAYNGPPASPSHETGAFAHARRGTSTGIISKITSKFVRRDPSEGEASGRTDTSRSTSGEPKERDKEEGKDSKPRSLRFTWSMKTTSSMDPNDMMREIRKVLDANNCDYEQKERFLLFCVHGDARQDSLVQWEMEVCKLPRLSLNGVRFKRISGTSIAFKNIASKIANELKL
UniProt Q9P289, sequence (Q9P289 whole entry, looked up): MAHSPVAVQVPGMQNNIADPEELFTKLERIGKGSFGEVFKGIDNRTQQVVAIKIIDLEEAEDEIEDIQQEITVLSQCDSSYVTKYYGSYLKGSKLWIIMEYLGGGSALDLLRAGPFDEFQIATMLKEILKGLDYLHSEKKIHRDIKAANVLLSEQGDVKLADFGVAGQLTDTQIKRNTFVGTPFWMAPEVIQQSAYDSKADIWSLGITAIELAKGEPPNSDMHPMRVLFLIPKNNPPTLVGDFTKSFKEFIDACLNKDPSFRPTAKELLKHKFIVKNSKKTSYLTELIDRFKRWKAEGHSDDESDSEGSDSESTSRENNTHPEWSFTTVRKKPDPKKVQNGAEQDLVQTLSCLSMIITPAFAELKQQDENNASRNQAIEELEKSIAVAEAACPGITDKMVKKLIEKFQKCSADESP
UniProt P06239, sequence (P06239 whole entry, looked up): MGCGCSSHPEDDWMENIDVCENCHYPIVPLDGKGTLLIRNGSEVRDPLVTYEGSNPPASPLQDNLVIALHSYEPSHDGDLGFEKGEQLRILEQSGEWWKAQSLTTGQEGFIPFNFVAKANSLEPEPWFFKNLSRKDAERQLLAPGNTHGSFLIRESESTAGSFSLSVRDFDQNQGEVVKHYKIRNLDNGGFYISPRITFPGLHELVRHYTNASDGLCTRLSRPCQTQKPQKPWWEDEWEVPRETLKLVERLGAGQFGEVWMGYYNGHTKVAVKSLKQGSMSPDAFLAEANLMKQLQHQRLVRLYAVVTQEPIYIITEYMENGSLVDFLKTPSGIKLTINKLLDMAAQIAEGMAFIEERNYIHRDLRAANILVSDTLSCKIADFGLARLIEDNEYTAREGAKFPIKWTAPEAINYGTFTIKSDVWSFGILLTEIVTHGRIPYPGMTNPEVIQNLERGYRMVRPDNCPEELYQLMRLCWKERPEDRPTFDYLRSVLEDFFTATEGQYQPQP

As to BRK (UniProt Q13882), the kinase activity remaining is, setting by setting: (inhibitor concentration 0.1 µM) 121%; (inhibitor concentration 1 µM) 94%; (inhibitor concentration 10 µM) 92%.

With MINK1 (UniProt Q8N4C8), the kinase activity remaining is, setting by setting: (inhibitor concentration 0.1 µM) 98%; (inhibitor concentration 1 µM) 97%; (inhibitor concentration 10 µM) 40%.

On to VEGFR1 (UniProt P17948), for which the kinase activity remaining reads like this: (inhibitor concentration 0.1 µM) 112%; (inhibitor concentration 1 µM) 118%; (inhibitor concentration 10 µM) 65%.

Consider EPH-B1, for which the kinase activity remaining by setting is: (inhibitor concentration 0.1 µM) 113%; (inhibitor concentration 1 µM) 106%; (inhibitor concentration 10 µM) 106%.

With ULK1 (UniProt O75385), the kinase activity remaining stood at 115% (inhibitor concentration 0.1 µM), 89% (inhibitor concentration 1 µM) and 75% (inhibitor concentration 10 µM).

On to TTK (UniProt P33981), for which the kinase activity remaining (inhibitor concentration 0.1 µM) amounted to 117%, the kinase activity remaining (inhibitor concentration 1 µM) is 101% and the kinase activity remaining (inhibitor concentration 10 µM) was 84%.

EPH-B3: the kinase activity remaining amounted to 98% (inhibitor concentration 0.1 µM), 88% (inhibitor concentration 1 µM) and 85% (inhibitor concentration 10 µM).

Turning to SIK2 (UniProt Q9H0K1), the kinase activity remaining by setting is: (inhibitor concentration 0.1 µM) 99%; (inhibitor concentration 1 µM) 86%; (inhibitor concentration 10 µM) 77%.

Take BRSK2 (UniProt Q8IWQ3): the kinase activity remaining (inhibitor concentration 0.1 µM) was 77%, the kinase activity remaining (inhibitor concentration 1 µM) is 32% and the kinase activity remaining (inhibitor concentration 10 µM) is 8%.

On to MARK4 (UniProt Q96L34), for which the kinase activity remaining (inhibitor concentration 0.1 µM) was 107%, the kinase activity remaining (inhibitor concentration 1 µM) was determined as 87% and the kinase activity remaining (inhibitor concentration 10 µM) was 49%.

Take ERK2 (UniProt P28482): the kinase activity remaining (inhibitor concentration 0.1 µM) is 102%, the kinase activity remaining (inhibitor concentration 1 µM) was determined as 84% and the kinase activity remaining (inhibitor concentration 10 µM) came out at 81%.

MARK1 (UniProt Q9P0L2): the kinase activity remaining reads like this: (inhibitor concentration 0.1 µM) 116%; (inhibitor concentration 1 µM) 107%; (inhibitor concentration 10 µM) 93%.

With IRAK1 (UniProt P51617), the kinase activity remaining (inhibitor concentration 0.1 µM) was determined as 104%, the kinase activity remaining (inhibitor concentration 1 µM) was found to be 77% and the kinase activity remaining (inhibitor concentration 10 µM) amounted to 27%.

For JAK2 (UniProt O60674), the kinase activity remaining is, setting by setting: (inhibitor concentration 0.1 µM) 101%; (inhibitor concentration 1 µM) 102%; (inhibitor concentration 10 µM) 79%.

On to CAMKK beta, for which the kinase activity remaining runs as follows: (inhibitor concentration 0.1 µM) 107%; (inhibitor concentration 1 µM) 87%; (inhibitor concentration 10 µM) 28%.

Consider PLK1 (UniProt P53350), for which the kinase activity remaining (inhibitor concentration 0.1 µM) came out at 102%, the kinase activity remaining (inhibitor concentration 1 µM) is 114% and the kinase activity remaining (inhibitor concentration 10 µM) came to 98%.

NEK6 (UniProt Q9HC98): the kinase activity remaining is, setting by setting: (inhibitor concentration 0.1 µM) 109%; (inhibitor concentration 1 µM) 96%; (inhibitor concentration 10 µM) 66%.

For PAK6 (UniProt Q9NQU5), the kinase activity remaining reads like this: (inhibitor concentration 0.1 µM) 117%; (inhibitor concentration 1 µM) 106%; (inhibitor concentration 10 µM) 116%.

On to MPSK1 (UniProt O75716), for which the kinase activity remaining (inhibitor concentration 0.1 µM) was found to be 117%, the kinase activity remaining (inhibitor concentration 1 µM) came out at 118% and the kinase activity remaining (inhibitor concentration 10 µM) came to 105%.

For the target LKB1 (UniProt Q15831), the kinase activity remaining is, setting by setting: (inhibitor concentration 0.1 µM) 118%; (inhibitor concentration 1 µM) 103%; (inhibitor concentration 10 µM) 97%.

As to TAO1, the kinase activity remaining (inhibitor concentration 0.1 µM) was found to be 109%, the kinase activity remaining (inhibitor concentration 1 µM) was found to be 98% and the kinase activity remaining (inhibitor concentration 10 µM) was found to be 70%.

Turning to ERK1 (UniProt P27361), the kinase activity remaining is, setting by setting: (inhibitor concentration 0.1 µM) 111%; (inhibitor concentration 1 µM) 108%; (inhibitor concentration 10 µM) 112%.

As to TLK1 (UniProt Q9UKI8), the kinase activity remaining by setting is: (inhibitor concentration 0.1 µM) 113%; (inhibitor concentration 1 µM) 107%; (inhibitor concentration 10 µM) 100%.

For the target p38 gamma MAPK, the kinase activity remaining is, setting by setting: (inhibitor concentration 0.1 µM) 108%; (inhibitor concentration 1 µM) 115%; (inhibitor concentration 10 µM) 97%.

For the target EF2K, the kinase activity remaining (inhibitor concentration 0.1 µM) turned out to be 106%, the kinase activity remaining (inhibitor concentration 1 µM) came to 97% and the kinase activity remaining (inhibitor concentration 10 µM) is 85%.

With MST4 (UniProt Q9P289), the kinase activity remaining (inhibitor concentration 0.1 µM) was 99%, the kinase activity remaining (inhibitor concentration 1 µM) turned out to be 101% and the kinase activity remaining (inhibitor concentration 10 µM) turned out to be 91%.

For the target EPH-B2, the kinase activity remaining worked out at 99% (inhibitor concentration 0.1 µM), 110% (inhibitor concentration 1 µM) and 111% (inhibitor concentration 10 µM).

As for ABL (UniProt P00519), the kinase activity remaining came to 120% (inhibitor concentration 0.1 µM), 113% (inhibitor concentration 1 µM) and 76% (inhibitor concentration 10 µM).

As for MAPKAP-K3, the kinase activity remaining came to 114% (inhibitor concentration 0.1 µM), 62% (inhibitor concentration 1 µM) and 30% (inhibitor concentration 10 µM).

On to EPH-A2, for which the kinase activity remaining is, setting by setting: (inhibitor concentration 0.1 µM) 90%; (inhibitor concentration 1 µM) 95%; (inhibitor concentration 10 µM) 76%.

Turning to TIE2 (UniProt Q02763), the kinase activity remaining (inhibitor concentration 0.1 µM) is 105%, the kinase activity remaining (inhibitor concentration 1 µM) came out at 86% and the kinase activity remaining (inhibitor concentration 10 µM) is 88%.

For the target DYRK3 (UniProt O43781), the kinase activity remaining runs as follows: (inhibitor concentration 0.1 µM) 111%; (inhibitor concentration 1 µM) 84%; (inhibitor concentration 10 µM) 40%.

With Aurora B, the kinase activity remaining (inhibitor concentration 0.1 µM) was 109%, the kinase activity remaining (inhibitor concentration 1 µM) came to 99% and the kinase activity remaining (inhibitor concentration 10 µM) came to 64%.

With CK1 gamma 2, the kinase activity remaining (inhibitor concentration 0.1 µM) was 123%, the kinase activity remaining (inhibitor concentration 1 µM) came to 112% and the kinase activity remaining (inhibitor concentration 10 µM) was 102%.

For the target MKK1, the kinase activity remaining runs as follows: (inhibitor concentration 0.1 µM) 101%; (inhibitor concentration 1 µM) 97%; (inhibitor concentration 10 µM) 69%.

Regarding PKD1 (UniProt P98161), the kinase activity remaining runs as follows: (inhibitor concentration 0.1 µM) 96%; (inhibitor concentration 1 µM) 96%; (inhibitor concentration 10 µM) 48%.

Take TTBK1 (UniProt Q5TCY1): the kinase activity remaining (inhibitor concentration 0.1 µM) amounted to 103%, the kinase activity remaining (inhibitor concentration 1 µM) worked out at 104% and the kinase activity remaining (inhibitor concentration 10 µM) was determined as 96%.

As for Src (UniProt P12931), the kinase activity remaining (inhibitor concentration 0.1 µM) amounted to 110%, the kinase activity remaining (inhibitor concentration 1 µM) was found to be 116% and the kinase activity remaining (inhibitor concentration 10 µM) came out at 100%.

As to AMPK (hum), the kinase activity remaining stood at 68% (inhibitor concentration 0.1 µM), 21% (inhibitor concentration 1 µM) and 6% (inhibitor concentration 10 µM).

For the target EPH-A4, the kinase activity remaining reads like this: (inhibitor concentration 0.1 µM) 99%; (inhibitor concentration 1 µM) 103%; (inhibitor concentration 10 µM) 78%.

On to HER4 (UniProt Q15303), for which the kinase activity remaining runs as follows: (inhibitor concentration 0.1 µM) 92%; (inhibitor concentration 1 µM) 105%; (inhibitor concentration 10 µM) 99%.

As to JNK1 (UniProt P45983), the kinase activity remaining (inhibitor concentration 0.1 µM) worked out at 96%, the kinase activity remaining (inhibitor concentration 1 µM) amounted to 93% and the kinase activity remaining (inhibitor concentration 10 µM) was found to be 92%.

In the case of Aurora A, the kinase activity remaining came to 126% (inhibitor concentration 0.1 µM), 102% (inhibitor concentration 1 µM) and 84% (inhibitor concentration 10 µM).

p38 delta MAPK: the kinase activity remaining worked out at 108% (inhibitor concentration 0.1 µM), 103% (inhibitor concentration 1 µM) and 94% (inhibitor concentration 10 µM).

Regarding CK2, the kinase activity remaining came out at 100% (inhibitor concentration 0.1 µM), 97% (inhibitor concentration 1 µM) and 93% (inhibitor concentration 10 µM).

EPH-B4: the kinase activity remaining runs as follows: (inhibitor concentration 0.1 µM) 110%; (inhibitor concentration 1 µM) 106%; (inhibitor concentration 10 µM) 99%.

For the target Lck (UniProt P06239), the kinase activity remaining (inhibitor concentration 0.1 µM) came to 108%, the kinase activity remaining (inhibitor concentration 1 µM) is 95% and the kinase activity remaining (inhibitor concentration 10 µM) was determined as 86%.

For MKK6 (UniProt P52564), the kinase activity remaining is 95% (inhibitor concentration 0.1 µM), 98% (inhibitor concentration 1 µM) and 91% (inhibitor concentration 10 µM).

For the target TrkA (UniProt P04629), the kinase activity remaining runs as follows: (inhibitor concentration 0.1 µM) 121%; (inhibitor concentration 1 µM) 100%; (inhibitor concentration 10 µM) 83%.
